# Screening data from PubChem.
# Shown are actives, neighbours in structure and some others; about 2.9% of the full set was active somewhere.
# Nrf2 activator = qHTS of Nrf2 Activators. AREc32 ARE-luciferase reporter (MCF7-derived line), luminescence, 24 h. Potency, µM (doses to about 46.1 µM), inactives show at the top dose activation, most hits filed as activators. 410,000 compounds, 0.31% hits; note: potency is the fitted concentration of half-maximal effect; % of control where 0% means no effect; nearly all actives have a fitted effect of over 65% in size
#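 Steps: seed AREc32_Fluc cells (1000/well, 5% FBS OPTI-MEM); incubate overnight at 37 deg C; add 23 nL compound; incubate 24 hr; add Steady-Glo; hold 30 min RT; read luminescence.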
# A549 viability = Nrf2 qHTS screen for inhibitors: counterscreen for cytotoxicity; A549 ARE-Fluc cells, CellTiter-Fluor viability, 18-24 h; Potency, µM (highest dose often 46 µM), for the others: at the top dose activity change, negative = cytotoxicity, actives largely listed as inhibitors; 390,000 compounds, 0.16% hits; note: potency is the fitted concentration of half-maximal effect; % is set by controls: 0 for no effect and ±100 for the full control effect
#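 A549 ARE_Fluc cells in 5% FBS OPTI-MEM were exposed to compounds in concentration-response for 18-24 h at 37 deg C. Viability was read by CellTiter-Fluor fluorescence (Ex 405/Em 525) after 30 min, before the luciferase read.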
# ATXN2 expr inh = Primary qHTS for Inhibitors of ATXN expression; 360,000 compounds, 0.72% hits; Potency, µM (top dose mostly 57 µM), for inactives: at the top dose activity change, negative = inhibition, actives largely listed as inhibitors; HEK-293 ATXN2-luciferase reporter, luminescence, 24 h; note: potency is the fitted concentration of half-maximal effect; % is set by controls: 0 for no effect and ±100 for the full control effect; nearly all actives have a fitted effect of over 55% in size
#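 qHTS (up to 57 uM final) was run with 24 h compound exposure of reporter cells at 37 °C. Each well was multiplexed: SteadyGlo luminescence measured ATXN2-luciferase expression after a fluorogenic Gly-Phe-AFC viability readout (25 uM final).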
# Nrf2 block = Nrf2 qHTS screen for inhibitors; A549 ARE-Fluc reporter, luciferase luminescence, 18-24 h; Potency, µM (titrated, usually from 46 µM), for inactives: at the top dose activity change, negative = inhibition, actives largely listed as inhibitors; 360,000 compounds, 2.1% hits; note: potency is the fitted concentration of half-maximal effect; % is set by controls: 0 for no effect and ±100 for the full control effect; nearly all actives have a fitted effect of over 60% in size
#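 A549 ARE_Fluc cells, 5000/well, 5% FBS OPTI-MEM; compounds in dose-response, 18-24 h at 37 °C/5% CO2; CellTiter-Fluor viability read (Ex 405/Em 525), then BugLite luciferase luminescence = Nrf2 activity.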
# ATXN viability = Viability Counterscreen for Primary qHTS for Inhibitors of ATXN expression | 400,000 compounds, 0.49% hits | Potency, µM (top dose mostly 56.7 µM), most hits filed as cytotoxic | S2 cells (HEK-293 line with an ATXN2-luciferase reporter) viability, CellTiter-Fluor protease fluorescence, 24 h; note: potency is the fitted concentration of half-maximal effect; nearly all actives have a fitted effect of over 40% in size
# SKNSH spheroid = qHTS of pediatric cancer cell lines to identify multiple opportunities for drug repurposing: Orthogonal 3D viability screen for SK-N-SH cells; shares compounds with ATXN2 expr inh; SK-N-SH 3D spheroid viability, PI/Hoechst imaging, 72 h; Potency, µM (titrated, usually from 30.7 µM), actives largely listed as inhibitors; 65 compounds, 70% hits; AID 1347135, 2019
# SJ-GBM2 3D tox = qHTS of pediatric cancer cell lines to identify multiple opportunities for drug repurposing: Orthogonal 3D viability screen for SJ-GBM2 cells; Potency, µM (series often up to 30.7 µM), actives largely listed as inhibitors; SJ-GBM2 3D spheroid viability, PI/Hoechst imaging, 72 h; shares compounds with ATXN2 expr inh; AID 1347136, 2019; 65 compounds, 80% hits
# Daoy 3D tox = qHTS of pediatric cancer cell lines to identify multiple opportunities for drug repurposing: Orthogonal 3D viability screen for Daoy cells; shares compounds with ATXN2 expr inh; Daoy 3D spheroid viability, PI/Hoechst imaging, 72 h; Potency, µM (top dose mostly 30.7 µM), usual class: inhibitors; 65 compounds, 50% hits; AID 1347137, 2019
# TC32 3D caspase = qHTS of pediatric cancer cell lines to identify multiple opportunities for drug repurposing: Orthogonal 3D caspase screen for TC32 cells; shares compounds with ATXN2 expr inh; TC32 3D spheroids, caspase-3/7 fluorescence imaging, 24 h; Potency, µM (doses to about 30.7 µM), most hits filed as inhibitors; 65 compounds, 30% hits
# TC32 3D tox = qHTS of pediatric cancer cell lines to identify multiple opportunities for drug repurposing: Orthogonal 3D viability screen for TC32 cells. TC32 3D spheroid viability, PI/Hoechst imaging, 72 h. Potency, µM (series often up to 30.7 µM), actives largely listed as inhibitors. 65 compounds, 60% hits. shares compounds with ATXN2 expr inh. AID 1347139, 2019
# MG63 spheroid = qHTS of pediatric cancer cell lines to identify multiple opportunities for drug repurposing: Orthogonal 3D viability screen for MG 63 (6-TG R) cells | shares compounds with ATXN2 expr inh | MG-63 (6-TG R) 3D spheroid viability, PI/Hoechst imaging, 72 h | Potency, µM (doses to about 30.7 µM), usual class: inhibitors | 65 compounds, 50% hits
# RD 3D tox = qHTS of pediatric cancer cell lines to identify multiple opportunities for drug repurposing: Orthogonal 3D viability screen for RD cells; 65 compounds, 50% hits; shares compounds with ATXN2 expr inh; RD rhabdomyosarcoma 3D spheroid viability, PI/Hoechst imaging, 72 h; Potency, µM (series often up to 30.7 µM), actives largely listed as inhibitors
# * marks the source's active call; other numbers are inactive results; i = inactive; u = inconclusive; x = no result given. Calls come from the whole dose curve; as a rule, active = well fitted curve in the direction sought with a large enough effect; inconclusive = small, poorly fitted or top-dose-only effect, or another doubt; inactive = no such curve, though single readings can be large; an effect the other way counts as inactive or inconclusive.
SMILES,Nrf2 activator,A549 viability,ATXN2 expr inh,Nrf2 block,ATXN viability,others
CC(O)=C(C#N)C(=O)Nc1cc(Br)ccc1Br,x,x,8%,x,x,
CCCn1cc(S(=O)(=O)c2ccc(OC)cc2)c(=O)c2cc(F)c(N3CCCCCC3)cc21,0%,-16%,x,u,x,
Cc1ccccc1S(=O)(=O)N(C)C[C@@H]1OCc2ccccc2-c2c(n(C)c3ccccc23)C(=O)N([C@H](C)CO)C[C@@H]1C,0%,x,u,x,u,
CC(N)[C@H](O)c1ccc(O)c(O)c1 (stereo partly drawn),x,-1%,x,16%,x,
OC[C@H]1O[C@@H](n2cnc3cc(Cl)c(Cl)cc32)[C@H](O)[C@@H]1O,0%,-12%,-32%,u,i,
CC(C)C[C@H]1C(=O)N2CCC[C@@H]2[C@@]2(O)O[C@](NC(=O)[C@@H]3C=C4c5cccc6[nH]cc(c56)C[C@@H]4N(C)C3)(C(C)C)C(=O)N12,x,x,x,x,i,
ClCc1cccc(Cl)c1,x,x,8%,x,i,
CC[C@H]1[C@@H]2C[C@H]3[C@@H]4N(C)c5ccccc5[C@]45C[C@@H](C2[C@H]5O)N3[C@@H]1O (stereo partly drawn),x,x,x,x,i,
COc1ccc(S(=O)(=O)N(C)C[C@H]2OCCCC[C@H](C)Oc3ccc(N(C)C)cc3C(=O)N([C@H](C)CO)C[C@@H]2C)cc1,0%,x,8%,x,i,
Cc1ccc(NC(=O)c2ccc(C)c(S(=O)(=O)N3CCCCC3)c2)nc1,0%,-1%,11%,-12%,i,
CC(C)(C)[C@]1(O)C[C@@H]2OC(=O)C[C@@]23C(=O)O[C@@H]2OC(=O)[C@H](O)C213 (stereo partly drawn),x,x,3%,x,x,
CN1[C@@H]2CC[C@H]1CC(OC1c3ccccc3CCc3ccccc31)C2 (stereo partly drawn),5%,-17%,-5%,-11%,i,
O=c1[nH]c2ccc(Cl)cc2c(N[C@@H]2CN3CCC2CC3)c1-c1nc2ccccc2[nH]1,x,x,0.068µM*,x,x,SKNSH spheroid=0.13µM*;SJ-GBM2 3D tox=0.091µM*;Daoy 3D tox=0.72µM*;TC32 3D caspase=18µM*;TC32 3D tox=13µM*;MG63 spheroid=6.4µM*;RD 3D tox=u
COC(=O)[C@@H](N)CCCN/C(N)=N/[N+](=O)[O-],x,x,10%,x,i,
CC[C@H](OC(C)=O)C(C[C@H](C)N(C)C)(c1ccccc1)c1ccccc1,0%,-10%,-21%,u,i,
CCOC(=O)[C@]12Cc3cc(OC)ccc3[C@H]1N(C)C(=O)c1ccccc12,0%,x,16%,x,i,
COc1cc(CN2CCc3nc(N4CCN(c5ccccn5)CC4)ncc3C2)cc(OC)c1OC,1%,-16%,u,x,u,
CC(C)C(=O)Nc1ccc([N+](=O)[O-])c(C(F)(F)F)c1,4%,-5%,-21%,u,i,
CC(C)n1c(=O)c(C=Nc2ccc(S(N)(=O)=O)cc2)c(O)n(Cc2ccco2)c1=O,2%,0%,-1%,-13%,i,
